In PubChem BioAssay (NCATS):
Records with an inconclusive call do not appear. The source made the active and inactive calls. The call rests on the fitted dose curve; in most records, active means well fitted inhibition curve with a large enough effect; inconclusive means small, poorly fitted or top-dose-only effect; inactive means flat fitted curve, though single readings scatter.

Assays:
Assay in all cases: qHTS profiling for inhibitors of Plasmodium falciparum proliferation (AID 504749);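 further: 0% = DMSO vehicle and full inhibition = artemisinin control; nearly all actives have a fitted effect of over 60% in size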
Conditions in all cases: P. falciparum in erythrocytes, SYBR Green DNA, 72 h; series mostly up to 28.7 µM
CP305 = test system: CP305
Summary of the method: (§1)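 Parasite proliferation within erythrocytes, 72 h exposure. Endpoint: SYBR Green I fluorescence after overnight lysis at room temperature. Controls: 0.29 uM artemisinin, DMSO.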

CP315 = test system: CP315
Summary of the method: as §1

CP325 = test system: CP325
Summary of the method: as §1

CP329 = test system: CP329
Summary of the method: as §1

CP335 = test system: CP335
Summary of the method: as §1

DFO2036 = test system: DFO2036
Summary of the method: as §1

DIV14 = test system: DIV14
Summary of the method: as §1

DIV17 = test system: DIV17
Summary of the method: as §1

DIV30 = test system: DIV30
Summary of the method: as §1

Dd2 = test system: Dd2
Summary of the method: as §1

ECU = test system: ECU
Summary of the method: as §1

FAB9 = test system: FAB9
Summary of the method: as §1

GB4 = test system: GB4
Summary of the method: as §1

HB3 = test system: HB3
Summary of the method: as §1

ICS = test system: ICS
Summary of the method: as §1

JCK = test system: JCK
Summary of the method: as §1

N140 = test system: N140
Summary of the method: as §1

P93_24 = test system: P93_24
Summary of the method: as §1

P94_40 = test system: P94_40
Summary of the method: as §1

PAD = test system: PAD
Summary of the method: as §1

CNC(C)(C)Cc1ccccc1
inactive: Potency (CP305) | Potency (CP315) | Potency (CP325) | Potency (CP329) | Potency (CP335) | Potency (DFO2036) | Potency (DIV14) | Potency (DIV17) | Potency (DIV30) | Potency (Dd2) | Potency (ECU) | Potency (FAB9) | Potency (GB4) | Potency (HB3) | Potency (ICS) | Potency (JCK) | Potency (N140) | Potency (P93_24) | Potency (P94_40) | Potency (PAD)

NCCc1ccc(O)cc1
inactive: Potency (CP305) | Potency (CP315) | Potency (CP325) | Potency (CP329) | Potency (CP335) | Potency (DFO2036) | Potency (DIV14) | Potency (DIV17) | Potency (DIV30) | Potency (Dd2) | Potency (ECU) | Potency (FAB9) | Potency (GB4) | Potency (HB3) | Potency (ICS) | Potency (JCK) | Potency (N140) | Potency (P93_24) | Potency (P94_40) | Potency (PAD)

Nc1ccccc1C(=O)O
inactive: Potency (CP305) | Potency (CP315) | Potency (CP325) | Potency (CP329) | Potency (CP335) | Potency (DFO2036) | Potency (DIV14) | Potency (DIV17) | Potency (DIV30) | Potency (Dd2) | Potency (ECU) | Potency (FAB9) | Potency (GB4) | Potency (HB3) | Potency (ICS) | Potency (JCK) | Potency (N140) | Potency (P93_24) | Potency (P94_40) | Potency (PAD)

CN1C(=O)NC(=O)C(C)(C2=CCCCC2)C1=O (stereo not given)
inactive: Potency (CP305) | Potency (CP315) | Potency (CP325) | Potency (CP329) | Potency (CP335) | Potency (DFO2036) | Potency (DIV14) | Potency (DIV17) | Potency (DIV30) | Potency (Dd2) | Potency (ECU) | Potency (FAB9) | Potency (GB4) | Potency (HB3) | Potency (ICS) | Potency (JCK) | Potency (N140) | Potency (P93_24) | Potency (P94_40) | Potency (PAD)

O=C(O)CCCc1ccc(N(CCCl)CCCl)cc1
inactive: Potency (CP305) | Potency (CP315) | Potency (CP325) | Potency (CP329) | Potency (CP335) | Potency (DFO2036) | Potency (DIV14) | Potency (DIV17) | Potency (DIV30) | Potency (Dd2) | Potency (ECU) | Potency (FAB9) | Potency (GB4) | Potency (HB3) | Potency (ICS) | Potency (JCK) | Potency (N140) | Potency (P93_24) | Potency (P94_40) | Potency (PAD)

O=C1OC(c2ccc(O)c(S(=O)(=O)O)c2)(c2ccc(O)c(S(=O)(=O)O)c2)c2c(Br)c(Br)c(Br)c(Br)c21
inactive: Potency (CP305) | Potency (CP315) | Potency (CP325) | Potency (CP329) | Potency (CP335) | Potency (DFO2036) | Potency (DIV14) | Potency (DIV17) | Potency (DIV30) | Potency (Dd2) | Potency (ECU) | Potency (FAB9) | Potency (GB4) | Potency (HB3) | Potency (ICS) | Potency (JCK) | Potency (N140) | Potency (P93_24) | Potency (P94_40) | Potency (PAD)

CC(C)=CC1C(C(=O)OCN2C(=O)C3=C(CCCC3)C2=O)C1(C)C (stereo not given)
inactive: Potency (CP305) | Potency (CP315) | Potency (CP325) | Potency (CP329) | Potency (CP335) | Potency (DFO2036) | Potency (DIV14) | Potency (DIV17) | Potency (DIV30) | Potency (Dd2) | Potency (ECU) | Potency (FAB9) | Potency (GB4) | Potency (HB3) | Potency (ICS) | Potency (JCK) | Potency (N140) | Potency (P93_24) | Potency (P94_40) | Potency (PAD)

CCOC(=O)CC(SP(=S)(OC)OC)C(=O)OCC (stereo not given)
inactive: Potency (CP305) | Potency (CP315) | Potency (CP325) | Potency (CP329) | Potency (CP335) | Potency (DFO2036) | Potency (DIV14) | Potency (DIV17) | Potency (DIV30) | Potency (Dd2) | Potency (ECU) | Potency (FAB9) | Potency (GB4) | Potency (HB3) | Potency (ICS) | Potency (JCK) | Potency (N140) | Potency (P93_24) | Potency (P94_40) | Potency (PAD)

CCCCC/C=C\C/C=C\C/C=C\C/C=C\CCCC(=O)NCC(=O)O
inactive: activity, negative = inhibition (CP305) 3.97% [at 2.67 µM] | activity, negative = inhibition (CP315) -5.37% [at 2.67 µM] | activity, negative = inhibition (CP325) 2.88% [at 2.67 µM] | activity, negative = inhibition (CP329) 5.14% [at 2.67 µM] | activity, negative = inhibition (CP335) 3% [at 2.67 µM] | activity, negative = inhibition (DFO2036) 8.68% [at 2.67 µM] | activity, negative = inhibition (DIV14) 7.6% [at 2.67 µM] | activity, negative = inhibition (DIV17) 1.26% [at 2.67 µM] | activity, negative = inhibition (DIV30) -7.28% [at 2.67 µM] | activity, negative = inhibition (Dd2) 0.222% [at 2.67 µM] | activity, negative = inhibition (ECU) -2.86% [at 2.67 µM] | activity, negative = inhibition (FAB9) 0.295% [at 2.67 µM] | activity, negative = inhibition (GB4) 5.94% [at 2.67 µM] | activity, negative = inhibition (HB3) -4.91% [at 2.67 µM] | activity, negative = inhibition (ICS) -4.84% [at 2.67 µM] | activity, negative = inhibition (JCK) 0.614% [at 2.67 µM] | activity, negative = inhibition (N140) -7.13% [at 2.67 µM] | activity, negative = inhibition (P93_24) -5.2% [at 2.67 µM] | activity, negative = inhibition (P94_40) -8.27% [at 2.67 µM] | activity, negative = inhibition (PAD) 4.88% [at 2.67 µM]

O=C1Nc2ccc(Cl)cc2C(c2ccccc2)=NC1O (stereo not given)
inactive: Potency (CP305) | Potency (CP315) | Potency (CP325) | Potency (CP329) | Potency (CP335) | Potency (DFO2036) | Potency (DIV14) | Potency (DIV17) | Potency (DIV30) | Potency (Dd2) | Potency (ECU) | Potency (FAB9) | Potency (GB4) | Potency (HB3) | Potency (ICS) | Potency (JCK) | Potency (N140) | Potency (P93_24) | Potency (P94_40) | Potency (PAD)

CCC(C)(C)c1ccc(O)cc1
inactive: Potency (CP305) | Potency (CP315) | Potency (CP325) | Potency (CP329) | Potency (CP335) | Potency (DFO2036) | Potency (DIV14) | Potency (DIV17) | Potency (DIV30) | Potency (Dd2) | Potency (ECU) | Potency (FAB9) | Potency (GB4) | Potency (HB3) | Potency (ICS) | Potency (JCK) | Potency (N140) | Potency (P93_24) | Potency (P94_40) | Potency (PAD)

CN1C(=O)CC(=O)N(c2ccccc2)c2cc(Cl)ccc21
inactive: Potency (CP305) | Potency (CP315) | Potency (CP325) | Potency (CP329) | Potency (CP335) | Potency (DFO2036) | Potency (DIV14) | Potency (DIV17) | Potency (DIV30) | Potency (Dd2) | Potency (ECU) | Potency (FAB9) | Potency (GB4) | Potency (HB3) | Potency (ICS) | Potency (JCK) | Potency (N140) | Potency (P93_24) | Potency (P94_40) | Potency (PAD)

NC(=O)CS(=O)C(c1ccccc1)c1ccccc1 (stereo not given)
inactive: Potency (CP305) | Potency (CP315) | Potency (CP325) | Potency (CP329) | Potency (CP335) | Potency (DFO2036) | Potency (DIV14) | Potency (DIV17) | Potency (DIV30) | Potency (Dd2) | Potency (ECU) | Potency (FAB9) | Potency (GB4) | Potency (HB3) | Potency (ICS) | Potency (JCK) | Potency (N140) | Potency (P93_24) | Potency (P94_40) | Potency (PAD)
